Here are results for 28 molecules from PubChem BioAssay.

The structures appear in SMILES notation. Unmarked numbers belong to inactive results.

This assay is described as follows: probe aXIP binding to arrayed compounds – biochemical, NeuroSMM set, 635/667 nm fluorescence, primary screen (AID 1119).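 Further: probe is the protein aXip251-270 applied at 1 µg/mL to compound-printed slides; binding of probe to printed compounds measured as 667 nm fluorescence plus signal to noise.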 Conditions: small-molecule microarray, higher = more signal, called active from +8 up or from −8 down.
Regarding `CSCC[C@@H]1NC(=O)CC=C[C@@H](C)COC(=O)[C@H](C)COC1=O`, the composite Z-score was 3.62.

In the case of `CC1(C)O[C@H]2O[C@H]([C@H](O)CON=C3[C@H]4CCn5c(=O)n(-c6ccccc6)c(=O)n5[C@H]4[C@H](O)[C@@H]4O[C@H]34)[C@H](O)[C@H]2O1`, the composite Z-score is -0.171. The value for `COc1cccc([C@H]2Oc3ccc(OC)cc3C(=NO[C@@H](C)c3cc(-c4c(C)cc(C)cc4C)no3)[C@@H]2O)c1` was -0.238. The value for `CC(=O)OC[C@H]1O[C@H](C#CCCc2ccccc2)C=C[C@@H]1OC(C)=O` was -0.399; that for `CC(C)=CCCC(C)=CCON=C1C[C@@H](O)[C@@H](O)[C@@H]2[C@@H]3C(=O)N(C4CCCCC4)C(=O)[C@@H]3CC[C@H]12` was 1.59; that for `COC(=O)[C@H](C)NC(=O)CCC1CC(OC(=O)NCc2ccc3c(c2)OCO3)CC2(CCCC(COC(=O)NCCc3ccc(Cl)cc3)O2)O1` (stereo partly drawn) was 0.0601. The value for `COC(=O)[C@H](C)NC(=O)CCC1CC(OC(=O)NCCc2ccc(F)cc2)CC2(CCCC(COC(=O)NCC3CCCCC3)O2)O1` (stereo partly drawn) was 0.697; that for `CCN1C(=O)[C@H]2[C@H]3[C@H](O)[C@H](O)CC(=NO[C@H](C)c4cn([C@H](CO)Cc5ccccc5)nn4)[C@@H]3CC[C@H]2C1=O` was 0.444.

`CCN1C(C)=C(C(=O)OC)[C@@H](c2ccccc2)N2C(=O)[C@](O)(C(=O)OC)CC(C(C)=O)=C12`: the composite Z-score is -0.686. For `C=CC[C@@H]1C=C[C@H](ON=C(C)CCN2CCCCc3nc(C)c(C)cc32)[C@@H](CO)O1`, the composite Z-score was 0.325.

As for `CC(C)=NOC(C)CN1CCCCc2nc(C)c(C)cc21` (stereo not drawn), the composite Z-score was 0.761. For `CCOC(=O)[C@H](Cc1ccccc1)NC(=O)CCC1CC(OC(=O)NCCc2ccc(F)cc2)CC2(CCCC(COC(=O)NCCOc3ccccc3)O2)O1` (stereo partly drawn) the value was -0.275; for `Cc1ccc(S(=O)(=O)N[C@@H]2COC(=O)CC=C[C@@H](C)[C@H](NS(=O)(=O)c3ccc(C)cc3)COC(=O)[C@H](C)NC(=O)CC=C[C@H]2C)cc1`, -0.211. The value for `CCOC(=O)CCN1C(=O)[C@H]2[C@H]3[C@H](O)[C@H](O)CC(=NOCC(C)C)[C@@H]3CC[C@H]2C1=O` was 0.544; that for `CC(=O)OC[C@H]1O[C@H](CCON=C(C)CCN2CCCc3nc(C)c(C)cc32)C=C[C@@H]1OC(C)=O` was -0.01; that for `Cc1cc2c(nc1C)CCCCN2CC(O)CN1CCCc2nc(-c3ccc(Br)cc3)ccc21` (stereo not drawn) was -0.211. The value for `CC(C)(C)N1C(=O)[C@H]2[C@@H]3C(=CC[C@H]2C1=O)C(=O)[C@H]1O[C@H]1[C@H]3O` was 0.321; that for `CC(CCN1CCCc2nc(C)c(C)cc21)=NOC[C@@H](C)[C@H](OCc1ccccc1)C(C)C` was 0.081. As to `CON=C(C)CCC(=O)OC[C@H]1O[C@H](C#Cc2ccccc2)C=C[C@@H]1Oc1ccc(C)cc1`, the composite Z-score is -0.054. Consider `C[C@@H]1CC[C@@H](C(=O)O)N[C@H]1c1cccc(N2CCOCC2)c1`, for which the composite Z-score was 0.227.

With `O=C1C2=CC[C@H]3C(=O)N(C4CCCCC4)C(=O)[C@H]3[C@H]2[C@H](O)[C@@H]2O[C@H]12`, the composite Z-score is -0.631. As for `CCOC(=O)[C@H](Cc1ccccc1)NC(=O)CCC1CC(OC(=O)NCCc2ccc(F)cc2)CC2(CCCC(COC(=O)NCc3cccc(C(F)(F)F)c3)O2)O1` (stereo partly drawn), the composite Z-score is 1.43. As to `O=C1[C@H]2[C@H]3[C@H](O)[C@H](O)CC(=NO[C@@H]4O[C@H](CO)[C@@H](O)[C@H](O)[C@H]4O)[C@H]3CC[C@H]2C(=O)N1C[C@@H]1CCCO1`, the composite Z-score was 0.274. For `CC(CCC(=O)OC[C@H]1O[C@H](C#Cc2ccccc2)C=C[C@@H]1Oc1ccc(C)cc1)=NOC[C@@H](C)[C@H](OCc1ccccc1)C(C)C` the value was 0.35; for `C[C@@H]1CC[C@H]2C(=O)OC(Cc3ccccc3)CN2[C@H]1c1ccc(Br)cc1` (stereo partly drawn), -0.014.

As for `COC(=O)CC=C[C@@H](C)[C@@H](C=NOC[C@@H](O)COCc1ccco1)OC`, the composite Z-score was -2.

In the case of `CCc1cc2c(nc1CC)CCN(CCC(C)=NOC[C@@H](C)[C@H](OCc1ccccc1)C(C)C)C2`, the composite Z-score was 0.551. For `O=C1C2=CC[C@H]3C(=O)N(C[C@@H]4CCCO4)C(=O)[C@H]3[C@H]2[C@H](O)[C@@H]2O[C@H]12`, the composite Z-score is -0.275.
